Sampled rows, rich in hits. Any-hit rate of the full collection: about 6%.
DRD3 agonist: D3 dopamine receptor (human) agonism; P35462; D3R DiscoveRx beta-arrestin cells, luminescence, 90 min; max activation, %; 410,000 tested, 0.58% active; AID 652048; in the data active = max activation above about 30%; also: 0% is about no effect
Target sequence (P35462 whole entry, looked up): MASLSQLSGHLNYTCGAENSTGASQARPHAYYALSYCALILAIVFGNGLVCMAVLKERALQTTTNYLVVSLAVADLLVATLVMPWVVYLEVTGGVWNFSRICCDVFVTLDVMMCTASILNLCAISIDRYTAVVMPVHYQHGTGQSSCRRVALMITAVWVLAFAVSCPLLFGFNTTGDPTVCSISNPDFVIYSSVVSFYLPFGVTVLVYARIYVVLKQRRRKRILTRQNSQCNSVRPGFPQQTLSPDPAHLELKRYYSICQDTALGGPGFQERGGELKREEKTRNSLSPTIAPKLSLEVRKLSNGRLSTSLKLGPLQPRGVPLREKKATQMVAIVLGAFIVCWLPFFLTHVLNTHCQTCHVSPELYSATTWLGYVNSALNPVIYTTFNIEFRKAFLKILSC
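Cells at 1500/well, incubated overnight, then treated with pinned compounds (dopamine as control) for 90 min at 37 degrees C. DiscoveRx reagent added for 30 - 60 minutes at room temperature; luminescence read.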
DRD3 antagonist: D3 dopamine receptor (human) antagonism; P35462; D3R cells, DiscoveRx beta-arrestin luminescence, antagonist mode; stronger effect = lower value; max response, negative = inhibition, %; 360,000 tested, 2.5% active; in the data active = max response below about -50%; inconclusive = no clear call, values can overlap the other calls; also: % is scaled to controls: 0 for no effect and ±100 for the full control effect
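Cells plated overnight at 1500 cells/well, then exposed to library compounds with dopamine controls for 90 minutes at 37 degrees C. DiscoveRx reagent added for 30–60 minutes at room temperature; luminescence read, quantitative HTS format.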
D1 PAM: potentiators of human D1 dopamine receptor; P21728; HEK293 TREx D1 cells, calcium flux, dopamine EC20 potentiation; potentiation, % at 10 µM; 360,000 tested, 0.036% active; AID 504651; in the data active = potentiation above about 30%; also: 0% is about no effect
D1 agonist: activates the human D1 dopamine receptor; activation, % at 2 µM; HEK293 T-REx D1 cells, calcium flux, agonist mode; 360,000 tested, 1% active; P21728; in the data active = activation above about 30%; also: 0% is about no effect
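Tetracycline-induced HEK293 TREx D1 cells, force-coupled to calcium signalling, were dye-loaded with a no-wash calcium kit. Compound was pin-added after a 10 s baseline. Fluorescence was read kinetically at 1 cycle/s for 180 s, with calcium rises flagged as agonism.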
D1 antagonist: blocks dopamine activation of the human D1 receptor; HEK293 TREx D1 cells, calcium flux, dopamine EC80; stronger effect = lower value; 360,000 tested, 3.2% active; P21728; activity change, negative = inhibition, % at 10 µM; in the data active = activity change below about -30%; also: % is scaled to controls: 0 for no effect and ±100 for the full control effect
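Antagonism measured as reduced calcium response to an EC80 dopamine addition following 180 s compound pre-read; cells were inducible HEK293 Trex D1 plated overnight at 30 C, read kinetically at 1 cycle/sec.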
Numbers without * were called inactive; u = inconclusive; x = not tested or not shown.

SMILES	DRD3 agonist	DRD3 antagonist	D1 PAM	D1 agonist	D1 antagonist
CCN(CC)S(=O)(=O)c1ccc(OC)c(NC(=O)c2ccc([N+](=O)[O-])cc2)c1	-6	-17	-9	-2	-15
CCOC(=O)c1c(NC(=O)COC(=O)C2CCC2)sc(C(=O)N(C)C)c1C	-5	14	-9	3	-46*
CCc1ccc(C(=O)N2CCCN(C)CC2)s1	-7	5	-2	1	-16
CCCC(=O)N(c1ccc2oc3c(c2c1)CCCC3)S(=O)(=O)c1cc(C)ccc1C	-4	x	-3	2	-46*
O=C(Nc1ccccc1N1CCOCC1)c1cc(Br)c(Br)s1	-5	6	3	3	-31*
CCCN(CCC)CC(O)Cn1cc(/C=C/C(=O)c2ccc(Br)cc2)c2ccccc21 (stereo unspecified)	-16	x	-3	33*	-13
O=C(CCCn1c(SCC(=O)Nc2ccccc2Cl)nc2ccccc2c1=O)NCC1CCCO1 (stereo unspecified)	-7	-6	5	5	-33*
C[C@H](CO)N1C[C@H](C)[C@H](CN(C)C(=O)OCc2ccccc2)OCc2cnnn2CCCC1=O	3	25	x	x	x
Cc1ccc2nc(-c3ccc(N4C(=O)CC(N5CCN(CCO)CC5)C4=O)cc3)sc2c1 (stereo unspecified)	4	u	-4	5	-36*
COc1ccccc1N1CCN(S(=O)(=O)CCNC(=O)CCc2ccccc2)CC1	-9	-15	x	x	x
CCCCOC(=O)Nc1nnc(-c2ccccc2OC)s1	-5	15	-2	4	-1
COc1ccccc1C(CC(=O)c1ccccc1)CC(=O)c1ccccc1	-6	7	-2	30*	-30
COc1cccc2c1cc1c(=O)n(CC(=O)NCCCc3ccccc3)nc(C)n12	-3	10	5	2	-39*
COc1ccc(-c2cc3nc(-c4ccc(Br)cc4)cc(C(F)(F)F)n3n2)cc1	9	x	1	-1	-17
O=C(C(=Cc1ccccc1)CN1CCCCC1)c1ccccc1	-23	-91*	x	x	x
Cc1ccc(-c2c3c(=O)n(C)c(=O)n(C)c3cn2N2CCOCC2)cc1	3	-51*	1	0	-7
COc1ccc2nc(N(Cc3cccnc3)C(=O)Cc3ccccc3)sc2c1	-3	x	-1	18	x
Cn1cnc(S(=O)(=O)N2CCN(c3cccc(C(F)(F)F)c3)CC2)c1	6	13	-6	10	-32*
O=C(O)c1ccccc1[O-].O=C(O)c1ccccc1[O-].[Zn+2]	3	x	x	x	x
Cc1ccc(C(=O)N/N=C/c2cc(Br)ccc2O)cn1	4	0	-10	4	5
Cc1ccc2c(=O)cc(C(=O)Nc3sc4c(c3C(=O)NCc3ccco3)CCC4)oc2c1	-16	x	2	0	-12
COc1ccc(OC)c(NC(=O)CCN2CCCCC2)c1	0	-14	2	2	-11
O=C1COc2ccc(C(=O)COC(=O)c3cc(S(=O)(=O)NCc4ccccc4)ccc3O)cc2N1	1	-2	-5	10	5
Cc1nn(C)c(C)c1S(=O)(=O)N1CCCC(C(=O)N2CCN(c3ccc(Cl)cc3)CC2)C1 (stereo unspecified)	0	-20	2	0	-7
O=C(NCCc1ccncc1)Nc1ccc(Cl)cc1	-4	12	0	1	0
SMILES	DRD3 agonist	DRD3 antagonist	D1 PAM	D1 agonist	D1 antagonist
COc1ccc(OC)c(CC(=O)Nc2ccc3c(c2)c(=O)n(C)n3Cc2cccc(C(F)(F)F)c2)c1	-19	-52*	x	x	x
Cc1cccnc1C(NC(=O)C1CCN(CCOc2ccc(F)cc2)CC1)c1ccc(Cl)cc1 (stereo unspecified)	-22	0	x	x	x
CCN(CC)CCOC(=O)c1cccnc1	-5	x	x	x	x
CCCCNCC#CCOc1cc(C)ccc1C(C)C	0	-52*	-2	87*	6
COc1ccc(CCNCc2ccc3c(c2)n(C)c(=O)n3C)cc1OC	-16	x	-1	6	-3
O=C(CS(=O)(=O)c1cccc2nsnc12)Nc1ccccc1Cl	7	x	-4	-1	12
COc1cc(CNCCc2c[nH]c3ccccc23)cc(Cl)c1OCC(N)=O	-13	u	-2	12	-31*
CCN(Cc1cnn(C)c1)Cc1nc(Cc2ccccc2Cl)no1	42*	-11	-1	3	12
COc1ccccc1C(=O)N1CCN(c2cccc(C(F)(F)F)c2)CC1	-5	22	1	4	-3
